A short description of test [1]: APR_HepG2_P-H2AX_72hr: Apredica 72-hour HepG2 Assay for H2AX Phosphorylation (AID 2282916).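 Note: phospho-histone H2A.x immunostain intensity per cell marking DNA damage.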 The note with it: imaging, actives raise or lower the signal. The procedure, abridged:
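HepG2 human liver cells were exposed for 72 hr to compounds at 0.39–200 uM (10 concentrations, duplicate per plate) in 0.5% v/v DMSO. Fixed, permeabilized cells were immunolabeled for phospho-histone H2A.x with Hoechst 33342 and imaged by HCS fluorescence; bidirectional fit versus DMSO.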

Test [2] can be described thus: APR_HepG2_MitoMembPot_72hr: Apredica 72-hour HepG2 Assay for Mitochondrial Membrane Potential (AID 2282917). The note with it: imaging, actives raise or lower the signal. A digest of the protocol:
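HepG2 cells dosed 72 hr with compound at 0.39–200 uM in duplicate, 0.5% v/v DMSO final. Mitochondria stained with 250 nM MitoTracker Red CMXRos for 30 min before formaldehyde fixation, imaged by high-content fluorescence; bidirectional fit versus DMSO.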

Test [3] in a line: APR_HepG2_MitoticArrest_72hr: Apredica 72-hour HepG2 Assay for Mitotic Arrest (AID 2282918). The note with it: high-content imaging, actives raise or lower the signal. A digest of the protocol:
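High-content imaging of fixed human HepG2 cells after 72 h compound exposure (0.39–200 uM, duplicates, 0.5% DMSO); mitotic arrest scored from phospho-histone H3 and nuclear Hoechst staining relative to DMSO.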

A short description of test [4]: APR_HepG2_P-H2AX_24hr: Apredica 24-hour HepG2 Assay for H2AX Phosphorylation (AID 2282920). The note with it: high-content imaging, actives raise or lower the signal. The procedure, abridged:
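High-content imaging of phospho-histone H2A.x immunofluorescence, nuclei counterstained with Hoechst 33342, in fixed HepG2 cells. Compounds ran 0.39–200 uM in duplicate for 24 h, final DMSO 0.5%. Signal change fitted both directions against DMSO.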

The nature of test [5]: APR_HepG2_StressKinase_72hr: Apredica 72-hour HepG2 Assay for Stress Kinase (AID 2282921). The note with it: HepG2 stress kinase (phospho-c-Jun) imaging, actives raise or lower the signal. A digest of the protocol: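 Cells were exposed for 72 h to ten concentrations (0.39–200 uM, duplicate) at 0.5% v/v DMSO final, then fixed with 3.7% formaldehyde, permeabilized and immunostained for phospho-c-Jun (Cy3 secondary) with Hoechst nuclear counterstain.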

Test [6] in a line: APR_HepG2_StressKinase_24hr: Apredica 24-hour HepG2 Assay for Stress Kinase (AID 2282922). The note with it: HepG2 stress kinase (phospho-c-Jun) imaging, actives raise or lower the signal. The procedure, abridged: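 HepG2 cells exposed 24 h to 0.39–200 uM compound in duplicate (0.5% v/v DMSO final). Cells fixed in 3.7% formaldehyde, permeabilized and immunostained for phospho-c-Jun; read by high-content fluorescence imaging, fitted bidirectionally against DMSO.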

The nature of test [7]: APR_HepG2_MitoMass_72hr: Apredica 72-hour HepG2 Assay for Mitochondrial Mass (AID 2282924).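 Note: MitoTracker Red CMXRos stain intensity per cell imaged as mitochondrial mass.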 The note with it: high-content imaging, actives raise or lower the signal. A digest of the protocol:
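HepG2 cells dosed 72 hr at 0.39–200 uM (0.5% DMSO), in duplicate. MitoTracker Red CMXRos 250 nM loaded 30 min before formaldehyde fixation; high-content fluorescence imaging, bidirectional fit versus DMSO.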

The nature of test [8]: APR_HepG2_NuclearSize_72hr: Apredica 72-hour HepG2 Assay for Nuclear Size (AID 2282925). The note with it: high-content imaging, actives raise or lower the signal. The procedure, abridged: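 HepG2 cells dosed 72 h at 0.39–200 uM (10 concentrations, duplicate) in 0.5% v/v DMSO final. Fixed, Hoechst 33342-stained nuclei imaged; nuclear diameter measured by automated image analysis. Bidirectional fit versus DMSO.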

Test [9] can be described thus: ATG_CRE_CIS: Attagene CIS-FACTORIAL HepG2 Assay for human cAMP Responsive Element (CRE) binding protein 3 (AID 2282926). The note with it: HepG2 CRE cis-reporter, Attagene multiplexed mRNA; actives raise or lower the signal. The procedure, abridged: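 Multiplexed transcription-unit reporters transfected into HepG2; 24 h dosing; RT-PCR/capillary electrophoresis fluorescence read-out; bidirectional fit vs DMSO.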

Test [10] addresses CCAAT/enhancer-binding protein beta (Homo sapiens) (UniProt P17676). The test can be described thus: ATG_C_EBP_CIS: Attagene CIS-FACTORIAL HepG2 Assay for human CCAAT/Enhancer Binding Protein (C/EBP) beta (AID 2282927). The note with it: HepG2 Attagene cis-factorial transcription factor reporter; actives raise or lower the signal. A digest of the protocol:
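HepG2 transiently transfected with multiplexed reporter units under cis-regulatory promoters reporting endogenous C/EBPb activity. After 24 h exposure, reporter mRNA assayed by RT-PCR, fluorescent labelling, HpaI digestion and capillary electrophoresis; bidirectional fitting versus DMSO.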

The nature of test [11]: ATG_CMV_CIS: Attagene CIS-FACTORIAL HepG2 Assay for human CMV (Internal Marker) (AID 2282928).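 Note: endpoint acts as a background internal control marker rather than a target.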 The note with it: HepG2 CMV promoter reporter, transcription factor profiling; actives raise or lower the signal. The procedure, abridged:
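CMV internal-marker background readout in transiently transfected HepG2 cells bearing cis-regulated reporter units. Reporter mRNA is measured 24 h after dosing by RT-PCR and capillary electrophoresis, with bidirectional fitting against DMSO.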

Test [12] in a line: ATG_DR4_LXR_CIS: Attagene CIS-FACTORIAL HepG2 Assay for human Liver X Receptor (LXR), DR4 submotif (AID 2282929). The note with it: HepG2 Attagene DR4 cis-reporter, mRNA transcription; actives raise or lower the signal. A digest of the protocol: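 After transient transfection with multiplexed cis-promoter reporter units, HepG2 cells received test chemicals for 24 h. Reporter mRNA induction, detected by fluorescence after RT-PCR and capillary electrophoresis, was scored relative to DMSO.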

Test [13] deals with Aryl hydrocarbon receptor (Homo sapiens) (UniProt P35869). Description: ATG_Ahr_CIS: Attagene CIS-FACTORIAL HepG2 Assay for human Aryl Hydrocarbon Receptor (Ahr) (AID 2282930). The note with it: HepG2 AhR cis-factorial reporter transcription; actives raise or lower the signal. A digest of the protocol: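 HepG2 cells transiently transfected with cis-element-driven multiplexed reporter units; endogenous AhR activity read as reporter mRNA 24 h after dosing, via RT-PCR, 6-FAM labelling, HpaI digestion and capillary electrophoresis. Bidirectional fit relative to DMSO.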

Test [14] can be described thus: ATG_AP_1_CIS: Attagene CIS-FACTORIAL HepG2 Assay for human Activator Protein 1 (AP-1) (AID 2282931). The note with it: HepG2 Attagene cis-factorial AP-1 reporter mRNA; actives raise or lower the signal. The procedure, abridged: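 After 24 h incubation with test chemical, RNA from transfected HepG2 cells was reverse-transcribed, amplified, fluorescently labelled and digested before capillary electrophoresis. Reporters were driven by cis-regulatory promoters; activity fitted bidirectionally versus DMSO.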

Test [15] can be described thus: ATG_BRE_CIS: Attagene CIS-FACTORIAL HepG2 Assay for human Bone Morphogenetic Protein (BMP) Response Element (BRE) (AID 2282933). The note with it: HepG2 BMP response element reporter, Attagene transcription factor profiling; actives raise or lower the signal. The procedure, abridged:
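After a 24 h chemical treatment, transiently transfected HepG2 cells were lysed for RNA; reporter transcripts were quantified by fluorescent RT-PCR and capillary electrophoresis, normalised to DMSO.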

In test [16] the target is Retinoic acid receptor alpha (Homo sapiens) (UniProt P10276). The test can be described thus: ATG_DR5_RAR_CIS: Attagene CIS-FACTORIAL HepG2 Assay for human Retinoic Acid Receptor Alpha (RARE), DR5 submotif (AID 2282934).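 For AC50: reporter responds to endogenous RAR alpha beta and gamma in HepG2 not RARA alone.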 The note with it: HepG2 Attagene cis-factorial RARE DR5 reporter, mRNA; actives raise or lower the signal. A digest of the protocol:
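HepG2 cells transiently transfected with multiplexed reporter units; DR5 cis-element drives reporter through endogenous transcription factors. After 24 h dosing, reporter mRNA quantified by RT-PCR, fluorescent labeling, HpaI digestion and capillary electrophoresis; bidirectional fitting versus DMSO.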

In test [17] the target is Transcription factor E2F1 (Homo sapiens) (UniProt Q01094). The test can be described thus: ATG_E2F_CIS: Attagene CIS-FACTORIAL HepG2 Assay for human E2F Transcription Factor 1 (AID 2282935). The note with it: HepG2 Attagene cis-reporter, E2F reporter RNA transcripts; actives raise or lower the signal. The procedure, abridged: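 Measures reporter transcript levels via RT-PCR with capillary electrophoresis detection in HepG2 cells harboring cis-regulated reporter units; 24 h post-dose; bidirectional curve fitting with DMSO as baseline.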

Test [18] is described as follows: ATG_E_Box_CIS: Attagene CIS-FACTORIAL HepG2 Assay for human Enhancer Box (E-box) (AID 2282936). The note with it: HepG2 E-box cis-reporter transcription, actives raise or lower the signal. A digest of the protocol: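 First, HepG2 cells receive multiple cis-regulated reporter constructs by transient transfection. Next, chemicals are applied for 24 h. Finally, reporter mRNA is quantified via RT-PCR and capillary electrophoresis, with DMSO as baseline.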

Test [19] is described as follows: ATG_AP_2_CIS: Attagene CIS-FACTORIAL HepG2 Assay for human Activator Protein 2 (AP-2) (AID 2282932). The note with it: HepG2 AP-2 cis-reporter, Attagene transcription factor profiling; actives raise or lower the signal. A digest of the protocol:
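Multiplexed mRNA reporter assay in HepG2: cis-regulated units report endogenous factor activity after 24 h treatment. Fluorescence from capillary electrophoresis of RT-PCR products gives the signal, with DMSO as baseline.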

A structure can be active in one record and inactive in another. Calls of active or inactive are those of the source. Rule for the calls: active = hit-call score of the fitted dose curve at least 0.9, where 1 is the maximum; inactive = score below 0.9.

By AC50 is commonly meant the concentration giving half of the maximal activity seen.

Sequence of Retinoic acid receptor alpha (Homo sapiens) (P10276 whole entry, looked up): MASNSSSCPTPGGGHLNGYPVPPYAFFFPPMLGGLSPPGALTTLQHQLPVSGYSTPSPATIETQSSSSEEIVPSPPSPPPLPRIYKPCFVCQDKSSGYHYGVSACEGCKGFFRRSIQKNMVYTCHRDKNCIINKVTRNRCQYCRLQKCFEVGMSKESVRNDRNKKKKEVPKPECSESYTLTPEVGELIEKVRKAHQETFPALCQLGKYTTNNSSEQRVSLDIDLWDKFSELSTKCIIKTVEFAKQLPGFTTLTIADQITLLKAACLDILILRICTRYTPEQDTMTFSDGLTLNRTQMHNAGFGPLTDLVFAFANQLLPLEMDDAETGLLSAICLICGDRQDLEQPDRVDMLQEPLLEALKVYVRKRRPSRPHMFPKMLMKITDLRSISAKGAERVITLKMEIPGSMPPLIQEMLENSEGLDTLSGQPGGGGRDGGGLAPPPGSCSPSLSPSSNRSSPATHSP
Sequence of Aryl hydrocarbon receptor (Homo sapiens) (P35869 whole entry, looked up): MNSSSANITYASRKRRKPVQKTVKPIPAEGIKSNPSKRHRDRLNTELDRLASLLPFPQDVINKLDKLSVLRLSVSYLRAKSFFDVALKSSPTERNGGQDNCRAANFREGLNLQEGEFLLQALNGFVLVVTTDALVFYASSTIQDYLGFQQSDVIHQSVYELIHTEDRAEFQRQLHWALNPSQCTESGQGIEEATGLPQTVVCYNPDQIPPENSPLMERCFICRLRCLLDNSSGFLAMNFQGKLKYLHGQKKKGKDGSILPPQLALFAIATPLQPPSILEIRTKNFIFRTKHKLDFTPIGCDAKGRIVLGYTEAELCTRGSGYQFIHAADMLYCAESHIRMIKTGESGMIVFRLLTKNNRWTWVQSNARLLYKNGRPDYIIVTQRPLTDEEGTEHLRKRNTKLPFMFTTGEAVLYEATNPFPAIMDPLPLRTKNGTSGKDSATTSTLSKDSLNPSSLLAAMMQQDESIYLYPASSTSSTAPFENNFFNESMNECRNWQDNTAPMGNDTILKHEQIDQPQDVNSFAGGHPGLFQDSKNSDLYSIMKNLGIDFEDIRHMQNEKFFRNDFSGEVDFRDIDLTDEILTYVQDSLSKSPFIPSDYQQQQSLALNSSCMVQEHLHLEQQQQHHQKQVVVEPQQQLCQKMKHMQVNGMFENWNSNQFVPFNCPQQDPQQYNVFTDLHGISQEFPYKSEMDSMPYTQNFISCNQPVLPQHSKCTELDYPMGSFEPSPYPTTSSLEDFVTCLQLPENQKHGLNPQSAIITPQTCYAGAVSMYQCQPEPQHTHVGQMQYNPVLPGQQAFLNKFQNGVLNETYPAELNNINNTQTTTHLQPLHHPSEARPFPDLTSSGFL
Sequence of CCAAT/enhancer-binding protein beta (Homo sapiens) (P17676 whole entry, looked up): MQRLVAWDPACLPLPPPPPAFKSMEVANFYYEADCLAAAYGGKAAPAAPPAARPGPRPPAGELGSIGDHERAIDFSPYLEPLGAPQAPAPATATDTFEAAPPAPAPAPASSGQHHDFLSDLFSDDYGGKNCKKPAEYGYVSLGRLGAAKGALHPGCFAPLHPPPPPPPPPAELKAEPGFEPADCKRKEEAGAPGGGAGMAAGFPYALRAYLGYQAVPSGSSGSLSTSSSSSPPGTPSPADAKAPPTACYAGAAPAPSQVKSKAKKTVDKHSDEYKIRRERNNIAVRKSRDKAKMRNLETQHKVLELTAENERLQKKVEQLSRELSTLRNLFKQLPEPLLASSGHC
Sequence of Transcription factor E2F1 (Homo sapiens) (Q01094 whole entry, looked up): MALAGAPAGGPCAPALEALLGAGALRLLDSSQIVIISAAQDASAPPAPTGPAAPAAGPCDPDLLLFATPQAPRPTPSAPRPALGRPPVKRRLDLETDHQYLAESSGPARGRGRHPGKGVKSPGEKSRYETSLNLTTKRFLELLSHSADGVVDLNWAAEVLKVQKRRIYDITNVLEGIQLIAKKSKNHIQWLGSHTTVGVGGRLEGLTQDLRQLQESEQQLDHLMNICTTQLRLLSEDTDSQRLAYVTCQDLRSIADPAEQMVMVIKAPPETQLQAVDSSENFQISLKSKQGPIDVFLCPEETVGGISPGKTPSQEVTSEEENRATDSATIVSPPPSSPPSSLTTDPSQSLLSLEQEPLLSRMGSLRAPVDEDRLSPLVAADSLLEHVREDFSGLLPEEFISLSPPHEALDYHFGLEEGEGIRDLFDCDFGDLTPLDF

For `O=C(N[C@H]1CN2CCC1CC2)c1ccc2c(c1)OCCO2`, the compound was classed as inactive in test [1], in test [2], in test [3], in test [4], in [5] and in test [6]. In addition, the outcome in test [7], in test [8], in [9], in test [10], in test [11] and in test [12] was inactive. Moreover, the outcome in test [13], in test [14], in test [15], in [16] and in [17] was inactive. Moreover, the AC50 in test [18] is 72.7 µM (active).
In the case of `CS(=O)(=O)c1ccc(C(=O)C2C(=O)CCCC2=O)c(Cl)c1COCC(F)(F)F`, the compound was called inactive in [9], in [10], in test [11], in test [12], in test [13] and in [14]. Further, the call in test [19], in test [15], in test [16], in test [17] and in test [18] was inactive.
Regarding `O=S(=O)(F)C(F)(F)C(F)(F)C(F)(F)C(F)(F)F`, the call in [9], in [10], in test [11], in test [12], in [13] and in test [14] was inactive. Moreover, the outcome in test [19], in test [15], in [16], in test [17] and in test [18] was inactive.
For `c1ccc2c(c1)Oc1ccccc1O2`, the result in [9], in test [10], in test [11], in test [12], in test [14] and in test [19] was inactive. In addition, the compound was classed as inactive in test [15], in test [16], in test [17] and in test [18]. In addition, the AC50 in test [13] was 0.667 µM (active).
In the case of `OCCN(CCO)CCO`, the compound was classed as inactive in test [1], in test [2], in [3], in test [4], in test [5] and in [6]. Also, the result in test [7], in test [8], in test [10], in test [11], in test [12] and in test [15] was inactive. The result in test [16], in test [17] and in [18] was inactive.
As for `Cc1ccccc1OP(=O)(Oc1ccccc1)Oc1ccccc1`, the compound was classed as inactive in [9], in [10], in test [13], in test [19] and in test [18]. Also, the AC50 in test [11] was 76.5 µM (active); in test [12], 12.3 µM (active); in test [14] it was 47.9 µM (active); in [15] it was 64.2 µM (active); in test [16] it was 32 µM (active); in [17], 57.2 µM (active).
On to `C=CC(=O)NC(C)(C)CC(C)=O`, for which the result in test [9], in [10], in [11], in test [12], in test [13] and in test [14] was inactive. Besides, the outcome in [19], in test [15], in [16], in test [17] and in test [18] was inactive.
For the compound `O=C(Nc1ccc(Br)cc1)c1cc(Br)cc(Br)c1O`, the compound was called inactive in test [9], in test [10], in test [11], in test [12], in test [14] and in test [19]. For the same compound, the result in test [17] and in test [18] was inactive. The concentration at half-maximal activity (AC50) was 0.63 µM (active) in [13], 13.3 µM (active) in test [15] and 4.76 µM (active) in test [16].
With `CCCCCCCCCCCCOS(=O)(=O)O`, the call in test [9], in test [10], in test [11], in test [12], in test [14] and in test [19] was inactive. In addition, the compound was called inactive in test [15], in [17] and in [18]. For the same compound, the AC50 in test [12] is 49.3 µM (active).
Regarding `Cc1c([N+](=O)[O-])c(C)c([N+](=O)[O-])c(C(C)(C)C)c1[N+](=O)[O-]`, the compound was called inactive in test [9], in test [10], in test [13], in [14], in test [19] and in test [15]. The result in test [17] and in test [18] was inactive. Also, the AC50 is 100 µM (active) in test [11], 60.7 µM (active) in test [12] and 3.83 µM (active) in test [16].

Values taken from PubChem BioAssay (EPA / NIEHS).
